Measurements: the supplement of paper PMC6555819

How the values were obtained:
Test in all cases: PBM binding z-score (relative to random genomic background probes); higher = stronger binding; sequences stand for … in GC…GCGATTGACAGCGTAGAATGAAGG
[1] = test system: RARb homodimer (NR concentration 270 nM)
Summary of the method: (§1)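 Binding z-scores were set against random background probes. The data came from custom Agilent 4×180K protein-binding microarrays carrying double-stranded probes with 34-nt variable regions, incubated 1 h with ligand-free nuclear receptor dimers. Partner-specific antibodies detected binding, and scanned fluorescence was regression-normalized.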

[2] = test system: RARg:RXRa (NR concentration 270 nM, RXRa partner concentration 90 nM)
Summary of the method: as §1

[3] = test system: RARg homodimer (NR concentration 270 nM)
Summary of the method: as §1

[4] = test system: RXRa DBDmut IVT, anti-RXR (DBD mutation: RXRa K156A/R161A, NR concentration 90 nM)
Summary of the method: as §1

[5] = test system: RXRa homodimer (NR concentration 180 nM)
Summary of the method: as §1

[6] = test system: THRa:RXRa (NR concentration 90 nM, RXRa partner concentration 90 nM)
Summary of the method: as §1

[7] = test system: THRa homodimer (NR concentration 90 nM)
Summary of the method: as §1

[8] = test system: VDR homodimer (NR concentration 270 nM)
Summary of the method: as §1

Sequence	PBM binding z-score [1]	PBM binding z-score [2]	PBM binding z-score [3]	PBM binding z-score [4]	PBM binding z-score [5]	PBM binding z-score [6]	PBM binding z-score [7]	PBM binding z-score [8]
CCAGACAGGTGAGATGGTAACTCAGCCTCGATTA	0.103	0.164	0.225	-0.124	-0.0452	-0.143	0.146	0.202
GCTGCTAGGTCACCTGATGGTCAGCTAAAGCTCG	3.33	4.88	5.27	1.18	2.64	3	1.57	-0.0693
TTACCAAGGTGAAAGGTCGTAGATGCACGCCTTG	2.48	4.5	2.1	-0.0824	6.49	3.42	0.581	0.0396
ACTCGGAGGACAAAGGTTAGAGCTACGCCAGTGA	1.89	2.94	1.93	0.75	1.7	1.76	-0.114	0.17
GATACAGGGTCAAGGCCAGAGAACGCGTATTGAT	3.34	5.35	5.23	2.64	6.11	3.3	1.3	1.59
GCTGCTAGGTCAGGTTGGTCAGCTTACGGGTACG	2.84	2.41	3.46	0.504	0.756	1.8	0.808	0.197
TCTAGTTGGTCACGGAGGTCTCACACGACGGGTA	1.65	1.31	1.72	0.721	1.01	0.636	0.268	0.33
GCTAGCAGGACATTTGGGTCACTCAATGACGGGC	1.56	0.785	0.992	0.736	0.598	1.81	0.828	0.846
CAAACTAGGTCAAGAGGTCAACGTCCGCTTCCCG	5.63	7.92	7.74	2.76	7.68	4.5	2.96	3.84
TCATATATGTAAACAGGTGAAAGTCCGTAAGTTA	0.609	0.551	0.376	1.85	0.989	0.84	0.27	0.413
TCTTGTAGATCAACAGGAGGCTAAGAAAGATCGA	-0.642	0.0636	-0.13	0.0884	-0.111	-0.56	-1.25	-0.893
TAGCCTAGGTCATGGGTCAGTATACCACGCGAAC	3.88	5.09	5.02	0.71	4.72	3.51	1.65	1.29
CCTACTGGGCCAAGAAAGGTCATTGATTCAGTGA	4.44	3.99	3.46	0.261	4.4	3.43	0.419	2.23
CATACAGGGTCAGCTAGGCCAGAGCAGGGACGGC	3.07	4.3	4.47	1.32	4.21	3.18	0.613	0.954
CCTTACGGGTCACGAGGTTTTAGCACGACGAGCG	3.71	5.63	5.4	1.57	6.87	3.12	0.658	1.4
CCGACTGGGGCAGAAAGGTTACCATTCCATCCGG	1.92	1.35	1	-0.71	1.3	0.555	-0.451	-0.34
CCTTACGGGTCACGCCAGGTTATAGCATCGGAGT	3.89	5.65	5.54	1.75	6.22	5.03	0.956	0.985
TCGATTAGGTTACCAATGGGGCATTCAGCTTTCT	1.09	1.39	0.551	1.2	0.573	0.894	0.0109	-0.327
ATCGAGAGGTCGTGAGGTGAGTATACAGAAAGGC	2.4	3.66	3.28	1.43	4.24	3.36	1.63	1.87

Sequence	PBM binding z-score [1]	PBM binding z-score [2]	PBM binding z-score [3]	PBM binding z-score [4]	PBM binding z-score [5]	PBM binding z-score [6]	PBM binding z-score [7]	PBM binding z-score [8]
TAGCCTAGGTGAGATCGGGCCAGTATACGCTATA	-0.246	-0.235	0.0324	-1.2	-0.204	1.52	-0.733	-0.357
GCTGCTAGGTCAATTGATGGTCAGCTAAAGCTCG	2.95	4.28	4.03	1.37	1.95	2.22	-0.157	-0.476
TTACCAAGGTGCAGGTCGTTGATCCCTCTGTAGA	0.634	0.0227	-0.225	0.43	0.481	0.675	0.0392	0.805
TCTCGTAGATCAACAGGAGGTTAAGAAAGATCGA	0.63	0.917	0.145	0.538	1.01	0.902	-0.325	-0.382
TCATAAAGGTAAAGGTGAAAGTCGAACGATATGA	1.86	2.14	2.08	1.06	2.73	1.73	-0.454	0.0173
ACAGACGGGTGAGTGAAGGTAACTCAGCTGGACG	0.0268	-0.0676	0.0149	-0.71	0.204	1.45	-0.184	-0.714
AATACAGGATCATCGTAGGCCAGAGTACGCACAG	0.484	0.381	0.569	0.155	0.54	1.59	-0.259	0.692
GCAGACAGGTGAAACGCAGGTAAGTCAGGGTGGC	0.216	0.37	0.249	-0.846	0.479	0.9	-0.575	-0.728
ATCTATAGGTAAAAGTTCAGTGAATCCCGAGGAT	2.32	1.92	2.03	0.768	1.99	0.789	-0.138	1.46
CTACCAAGGTGAACGAGGTCGTTGATTACTATTC	2.24	2.13	1.32	1.85	2.26	3.36	2.17	3.61
ATCGAAAGGTCGTGAGGTTAGTATACAGAAAGGC	3.14	4.88	4.09	1.9	5.43	3.2	1.07	1.84
AGTCAAAGTTCATCTAGGAAACGTAAGATATGCT	3.89	5.45	6.42	4.79	4.58	1.98	-0.21	4.34
ATACCAAGGTGATCGCGAGGTCGTTGATACTAAC	1.51	2.37	0.886	0.551	1.42	3.11	1.61	2.67
ATCTCTAGGTAAAAGTTCAGTGCATCCCGAGGAT	2.59	1.85	1.81	0.951	1.49	1.43	0.48	2.21
TCTAGTGGGTCACGGAGGTCACACACGACGGGTA	4.95	6.73	7.18	1.53	7.69	4.26	2.34	6.17
CGTCCAAGGTCAAAGAGGTCAGTGAATGCCGAGT	5.66	7.1	7.62	4.35	7.47	4.48	3.36	6.32
ATCTCTAGGTAAAGATAATTCAGTGAATGCAAAT	-0.268	0.658	0.648	0.0492	0.365	0.654	0.0536	-0.00622
TCTAGTTGGTCAAGGGTCACACACTCGAAATGCG	4.19	5.29	4.87	1.59	6.31	3.13	1.47	2.76
CCTATTAGTTGACCATAAGGGCAACCTAAGCTCG	2.22	1.47	1.24	0.437	0.949	2.16	1.8	0.755

Sequence	PBM binding z-score [1]	PBM binding z-score [2]	PBM binding z-score [3]	PBM binding z-score [4]	PBM binding z-score [5]	PBM binding z-score [6]	PBM binding z-score [7]	PBM binding z-score [8]
TTACCAAGGTGAAGGTCTTTGATCCCTCTGTAGA	0.775	0.2	0.513	-0.154	0.759	1.73	0.592	-0.396
ATATGTCGGTTACATCCGGGTCATTCAGGCTATG	2.58	2.37	1.71	0.511	2.45	3.31	2.52	3.41
CGTCAAAGTTCAACTAAGGTAACGTCAAGCACGC	4.4	5.96	6.81	4.8	4.81	5.05	1.86	3.9
ATCTCTTGGTAAAGATAGTTCAGTGAATGCAAAT	1.23	0.592	0.734	0.404	0.246	0.575	0.156	0.713
GGACCGAGGGCAAAGTTGATAGCATCTGTCGACG	1.42	2.15	1.79	2.07	2.15	1.04	-0.484	1.07
TTACCAAGGAGAAGGTCGTTGATCCCTCTGTAGA	0.592	0.225	0.0485	-0.392	1.27	0.759	-0.096	0.372
GGAAAGAGGGCATTCGAGTTGATAGCATGGCGAT	1.42	1.81	1.82	2.67	1.32	3.61	-0.358	2.71
ACAAGTTGGTCAGCTGAGGTCACACACAATTCGG	4.58	4.2	3.99	2.18	4.19	5.13	5.16	3.37
TCGAGAAGGTTACCAATGGGGCATTCAGCTTTCT	1.48	3.02	1.19	0.529	1.86	0.779	-0.839	-0.528
GCATATAGATAATACAAGGTGAAAGTCCGATTGT	0.678	0.441	0.694	0.234	0.586	2.26	0.964	0.0275
AGTCAAAGTTCATCTATGTAACGTAAGATATGCT	3.77	5.2	6.01	4.69	4.74	1.92	-0.492	4.62
ATATGTAGGTTAAGGGTCATTTAGGTTGGTTCGC	4.09	4.79	3.29	2.35	6.16	3.72	1.76	3.97
ACTAGTTGGCCAGCTGAGGTCACACACAATTCGG	3.96	3.64	3.6	0.874	4.1	4.47	5.09	2.74
TCTGCTAGGTCACCGATGGTCAGCTAATCTGCTA	3.6	4.74	5.73	0.891	3.28	3.48	1.23	-0.0284
CCTAGTTGGTCAAGGCCACACACGCTATAGGTAC	1.52	0.785	1.19	0.685	0.442	1.07	1.18	0.836
TGAATGAGGTTATAAGATCAAGGAACGTTGCAAA	0.308	1.58	0.824	0.325	2.15	1.84	0.279	0.367
CAAACTAGGTCACAGATGTCAAAGTCCGTGCGTA	3.51	4.42	4.89	2.36	3.86	3.36	1.68	1.91
TATACAGGTTCAAAGGCCAGAGTACGAATGTCGA	1.82	2.45	1.79	4.01	3.63	1.25	-0.0522	4.75
